Reference: PMC7862700, “An all-to-all approach to the identification of sequence-specific readers for epigenetic DNA modifications on cytosine”

target: T1, ETV2 (Homo sapiens, UniProt O00321 1-342); test: DAPPL (digital affinity profiling via proximity ligation, sequencing); 10 mM Tris-HCl pH 7.5, 50 mM NaCl, 1 mM DTT, 4% glycerol, room temperature, 30 min; GST-TFs on glutathione beads, 16-mer random dsDNA library, 0.1% formaldehyde crosslink after washing; high values mean tight binding; conditions: protein: recombinant; tags: N-terminal GST; dsDNA, one strand shown
T1 sequence: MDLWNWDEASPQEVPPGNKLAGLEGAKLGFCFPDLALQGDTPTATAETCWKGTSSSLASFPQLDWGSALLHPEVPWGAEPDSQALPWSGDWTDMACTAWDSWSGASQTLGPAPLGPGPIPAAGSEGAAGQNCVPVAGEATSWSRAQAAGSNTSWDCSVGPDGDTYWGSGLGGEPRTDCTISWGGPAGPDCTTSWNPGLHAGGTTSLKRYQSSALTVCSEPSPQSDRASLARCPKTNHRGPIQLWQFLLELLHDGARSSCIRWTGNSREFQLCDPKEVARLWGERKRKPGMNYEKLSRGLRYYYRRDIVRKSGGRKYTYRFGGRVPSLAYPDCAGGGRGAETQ
Method in brief: (§1)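 Binding signal is given per hexamer as its read frequency for a factor divided by its frequency in the tag-only sample. GST-fused human transcription factors were expressed in yeast, captured on glutathione beads, barcoded with DNA and pooled with that sample, then incubated with 200 nmole of a 16-mer random double-stranded DNA library in Tris/NaCl/DTT/glycerol buffer for 30 min at room temperature. The pools were then washed, crosslinked, proximity-ligated, amplified by PCR and sequenced on an Illumina NextSeq500.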

Sequence	binding signal
TCCATG	1.2 fold enrichment (6-mer frequency, TF over GST control)
CTTAGT	1.06 fold enrichment (6-mer frequency, TF over GST control)
TACTTT	1.33 fold enrichment (6-mer frequency, TF over GST control)
CCCTAC	1.22 fold enrichment (6-mer frequency, TF over GST control)
TTCTAT	1.32 fold enrichment (6-mer frequency, TF over GST control)
TCAAAC	1.3 fold enrichment (6-mer frequency, TF over GST control)
ATATAA	1.24 fold enrichment (6-mer frequency, TF over GST control)
TCCCGG	2 fold enrichment (6-mer frequency, TF over GST control)
CTTAAC	1.25 fold enrichment (6-mer frequency, TF over GST control)
TTACAC	1.16 fold enrichment (6-mer frequency, TF over GST control)
AGTGCT	1.42 fold enrichment (6-mer frequency, TF over GST control)
TCGACT	1.33 fold enrichment (6-mer frequency, TF over GST control)
GCTATT	1.41 fold enrichment (6-mer frequency, TF over GST control)
TGTCTT	1.18 fold enrichment (6-mer frequency, TF over GST control)
GCCTTA	1.1 fold enrichment (6-mer frequency, TF over GST control)
GCTCCT	1.57 fold enrichment (6-mer frequency, TF over GST control)
TCTACT	1.31 fold enrichment (6-mer frequency, TF over GST control)
ATTTTT	1.29 fold enrichment (6-mer frequency, TF over GST control)
TCTTAC	1.39 fold enrichment (6-mer frequency, TF over GST control)
ATTTGA	1.16 fold enrichment (6-mer frequency, TF over GST control)

Sequence	binding signal
TATCCA	1.37 fold enrichment (6-mer frequency, TF over GST control)
CTGTTA	1.35 fold enrichment (6-mer frequency, TF over GST control)
AATGCC	1.06 fold enrichment (6-mer frequency, TF over GST control)
CGAATA	1.29 fold enrichment (6-mer frequency, TF over GST control)
GATTCC	1.13 fold enrichment (6-mer frequency, TF over GST control)
GAACTC	1.1 fold enrichment (6-mer frequency, TF over GST control)
TTCACG	1.34 fold enrichment (6-mer frequency, TF over GST control)
TTCAAT	1.43 fold enrichment (6-mer frequency, TF over GST control)
TTCTCT	1.29 fold enrichment (6-mer frequency, TF over GST control)
TCTCGT	1.27 fold enrichment (6-mer frequency, TF over GST control)
ACAATT	1.29 fold enrichment (6-mer frequency, TF over GST control)
AACTGG	1.31 fold enrichment (6-mer frequency, TF over GST control)
ATCCTT	1.57 fold enrichment (6-mer frequency, TF over GST control)
GCGCTT	1.12 fold enrichment (6-mer frequency, TF over GST control)
TATGTT	1.08 fold enrichment (6-mer frequency, TF over GST control)
GACTCT	1.26 fold enrichment (6-mer frequency, TF over GST control)
TAATGC	1.29 fold enrichment (6-mer frequency, TF over GST control)
CCTTAG	1.32 fold enrichment (6-mer frequency, TF over GST control)
CTGACT	1.48 fold enrichment (6-mer frequency, TF over GST control)
AACTAC	1.42 fold enrichment (6-mer frequency, TF over GST control)

target: T2, ELF3 (Homo sapiens, UniProt P78545 1-371); test: as above; conditions: protein: recombinant; tags: N-terminal GST; dsDNA, one strand shown
T2 sequence: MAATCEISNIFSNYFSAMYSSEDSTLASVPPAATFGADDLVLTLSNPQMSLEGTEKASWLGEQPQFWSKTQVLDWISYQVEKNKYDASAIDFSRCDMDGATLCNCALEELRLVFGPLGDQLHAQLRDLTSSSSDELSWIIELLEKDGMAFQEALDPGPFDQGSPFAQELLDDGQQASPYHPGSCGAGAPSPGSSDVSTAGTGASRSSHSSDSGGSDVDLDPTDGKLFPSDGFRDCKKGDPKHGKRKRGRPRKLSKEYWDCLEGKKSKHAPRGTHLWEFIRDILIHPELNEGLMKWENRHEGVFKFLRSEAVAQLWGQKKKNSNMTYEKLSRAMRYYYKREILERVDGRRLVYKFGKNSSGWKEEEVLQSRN
Method in brief: as §1

Sequence	binding signal
TCCATG	1.25 fold enrichment (6-mer frequency, TF over GST control)
CTTAGT	1.18 fold enrichment (6-mer frequency, TF over GST control)
TACTTT	1.73 fold enrichment (6-mer frequency, TF over GST control)
CCCTAC	1.48 fold enrichment (6-mer frequency, TF over GST control)
TTCTAT	1.28 fold enrichment (6-mer frequency, TF over GST control)
TCAAAC	1.24 fold enrichment (6-mer frequency, TF over GST control)
ATATAA	1.28 fold enrichment (6-mer frequency, TF over GST control)
TCCCGG	2.17 fold enrichment (6-mer frequency, TF over GST control)
CTTAAC	1.36 fold enrichment (6-mer frequency, TF over GST control)
TTACAC	1.2 fold enrichment (6-mer frequency, TF over GST control)
AGTGCT	1.02 fold enrichment (6-mer frequency, TF over GST control)
TCGACT	1.49 fold enrichment (6-mer frequency, TF over GST control)
GCTATT	1.45 fold enrichment (6-mer frequency, TF over GST control)
TGTCTT	1.25 fold enrichment (6-mer frequency, TF over GST control)
GCCTTA	1.24 fold enrichment (6-mer frequency, TF over GST control)
GCTCCT	1.57 fold enrichment (6-mer frequency, TF over GST control)
TCTACT	1.38 fold enrichment (6-mer frequency, TF over GST control)
ATTTTT	1.2 fold enrichment (6-mer frequency, TF over GST control)
TCTTAC	1.13 fold enrichment (6-mer frequency, TF over GST control)
ATTTGA	1.16 fold enrichment (6-mer frequency, TF over GST control)

Sequence	binding signal
TATCCA	1.31 fold enrichment (6-mer frequency, TF over GST control)
CTGTTA	1.32 fold enrichment (6-mer frequency, TF over GST control)
AATGCC	1.24 fold enrichment (6-mer frequency, TF over GST control)
CGAATA	1.07 fold enrichment (6-mer frequency, TF over GST control)
GATTCC	1.09 fold enrichment (6-mer frequency, TF over GST control)
GAACTC	1.29 fold enrichment (6-mer frequency, TF over GST control)
TTCACG	1.41 fold enrichment (6-mer frequency, TF over GST control)
TTCAAT	1.36 fold enrichment (6-mer frequency, TF over GST control)
TTCTCT	1.37 fold enrichment (6-mer frequency, TF over GST control)
TCTCGT	1.65 fold enrichment (6-mer frequency, TF over GST control)
ACAATT	1.35 fold enrichment (6-mer frequency, TF over GST control)
AACTGG	1.17 fold enrichment (6-mer frequency, TF over GST control)
ATCCTT	1.47 fold enrichment (6-mer frequency, TF over GST control)
GCGCTT	1.04 fold enrichment (6-mer frequency, TF over GST control)
TATGTT	1.1 fold enrichment (6-mer frequency, TF over GST control)
GACTCT	1.28 fold enrichment (6-mer frequency, TF over GST control)
TAATGC	1.23 fold enrichment (6-mer frequency, TF over GST control)
CCTTAG	1.05 fold enrichment (6-mer frequency, TF over GST control)
CTGACT	1.52 fold enrichment (6-mer frequency, TF over GST control)
AACTAC	1.31 fold enrichment (6-mer frequency, TF over GST control)

target: CRX (Homo sapiens, UniProt O43186 1-299); test: as above; conditions: protein: recombinant; tags: N-terminal GST; dsDNA, one strand shown
Method in brief: as §1

CRX, sequence (O43186 whole entry): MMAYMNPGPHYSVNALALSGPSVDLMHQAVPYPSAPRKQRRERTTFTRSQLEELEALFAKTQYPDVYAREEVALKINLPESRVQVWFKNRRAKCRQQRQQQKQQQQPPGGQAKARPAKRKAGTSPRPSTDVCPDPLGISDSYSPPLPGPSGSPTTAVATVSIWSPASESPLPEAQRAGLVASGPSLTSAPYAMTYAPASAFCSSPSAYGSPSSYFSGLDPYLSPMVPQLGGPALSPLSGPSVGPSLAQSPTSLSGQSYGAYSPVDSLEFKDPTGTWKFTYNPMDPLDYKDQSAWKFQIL

Sequence	binding signal
TCCATG	1.13 fold enrichment (6-mer frequency, TF over GST control)
CTTAGT	1.98 fold enrichment (6-mer frequency, TF over GST control)
TACTTT	1.71 fold enrichment (6-mer frequency, TF over GST control)
CCCTAC	1.19 fold enrichment (6-mer frequency, TF over GST control)
TTCTAT	1.67 fold enrichment (6-mer frequency, TF over GST control)
TCAAAC	1.14 fold enrichment (6-mer frequency, TF over GST control)
ATATAA	1.68 fold enrichment (6-mer frequency, TF over GST control)
TCCCGG	1.41 fold enrichment (6-mer frequency, TF over GST control)
CTTAAC	2.4 fold enrichment (6-mer frequency, TF over GST control)
TTACAC	1.73 fold enrichment (6-mer frequency, TF over GST control)
AGTGCT	1.16 fold enrichment (6-mer frequency, TF over GST control)
TCGACT	1.36 fold enrichment (6-mer frequency, TF over GST control)
GCTATT	1.38 fold enrichment (6-mer frequency, TF over GST control)
TGTCTT	1.3 fold enrichment (6-mer frequency, TF over GST control)
GCCTTA	1.64 fold enrichment (6-mer frequency, TF over GST control)
GCTCCT	1.34 fold enrichment (6-mer frequency, TF over GST control)
TCTACT	1.45 fold enrichment (6-mer frequency, TF over GST control)
ATTTTT	1.28 fold enrichment (6-mer frequency, TF over GST control)
TCTTAC	1.7 fold enrichment (6-mer frequency, TF over GST control)
ATTTGA	1.41 fold enrichment (6-mer frequency, TF over GST control)

Sequence	binding signal
TATCCA	1.75 fold enrichment (6-mer frequency, TF over GST control)
CTGTTA	1.16 fold enrichment (6-mer frequency, TF over GST control)
AATGCC	1.16 fold enrichment (6-mer frequency, TF over GST control)
CGAATA	1.31 fold enrichment (6-mer frequency, TF over GST control)
GATTCC	1.15 fold enrichment (6-mer frequency, TF over GST control)
GAACTC	1.02 fold enrichment (6-mer frequency, TF over GST control)
TTCACG	1.26 fold enrichment (6-mer frequency, TF over GST control)
TTCAAT	1.38 fold enrichment (6-mer frequency, TF over GST control)
TTCTCT	1.49 fold enrichment (6-mer frequency, TF over GST control)
TCTCGT	1.35 fold enrichment (6-mer frequency, TF over GST control)
ACAATT	1.13 fold enrichment (6-mer frequency, TF over GST control)
AACTGG	1.16 fold enrichment (6-mer frequency, TF over GST control)
ATCCTT	2.37 fold enrichment (6-mer frequency, TF over GST control)
GCGCTT	1.39 fold enrichment (6-mer frequency, TF over GST control)
TATGTT	1.26 fold enrichment (6-mer frequency, TF over GST control)
GACTCT	1.13 fold enrichment (6-mer frequency, TF over GST control)
TAATGC	2.32 fold enrichment (6-mer frequency, TF over GST control)
CCTTAG	1.28 fold enrichment (6-mer frequency, TF over GST control)
CTGACT	1.07 fold enrichment (6-mer frequency, TF over GST control)
AACTAC	1.2 fold enrichment (6-mer frequency, TF over GST control)

target: ETV1 (Homo sapiens, UniProt P50549 1-477); test: as above; conditions: protein: recombinant; tags: N-terminal GST; dsDNA, one strand shown
Method in brief: as §1

ETV1, sequence (P50549 whole entry): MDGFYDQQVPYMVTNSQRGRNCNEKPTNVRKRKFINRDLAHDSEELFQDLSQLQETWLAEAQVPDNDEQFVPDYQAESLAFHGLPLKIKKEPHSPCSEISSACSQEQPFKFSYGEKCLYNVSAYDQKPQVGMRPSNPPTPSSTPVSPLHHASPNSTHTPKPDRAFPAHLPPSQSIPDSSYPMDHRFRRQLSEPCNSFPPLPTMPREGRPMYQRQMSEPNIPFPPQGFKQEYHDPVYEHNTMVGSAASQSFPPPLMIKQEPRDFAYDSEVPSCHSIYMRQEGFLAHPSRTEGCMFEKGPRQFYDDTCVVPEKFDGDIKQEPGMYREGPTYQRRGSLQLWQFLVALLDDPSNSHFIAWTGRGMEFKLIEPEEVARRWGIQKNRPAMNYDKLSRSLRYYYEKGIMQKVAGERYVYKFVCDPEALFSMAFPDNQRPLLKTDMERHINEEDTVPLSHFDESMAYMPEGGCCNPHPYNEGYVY

Sequence	binding signal
TCCATG	1.09 fold enrichment (6-mer frequency, TF over GST control)
CTTAGT	1.17 fold enrichment (6-mer frequency, TF over GST control)
TACTTT	1.39 fold enrichment (6-mer frequency, TF over GST control)
CCCTAC	1.46 fold enrichment (6-mer frequency, TF over GST control)
TTCTAT	1.3 fold enrichment (6-mer frequency, TF over GST control)
TCAAAC	1.29 fold enrichment (6-mer frequency, TF over GST control)
ATATAA	1.16 fold enrichment (6-mer frequency, TF over GST control)
TCCCGG	2.21 fold enrichment (6-mer frequency, TF over GST control)
CTTAAC	1.14 fold enrichment (6-mer frequency, TF over GST control)
TTACAC	1.27 fold enrichment (6-mer frequency, TF over GST control)
AGTGCT	1.32 fold enrichment (6-mer frequency, TF over GST control)
TCGACT	1.38 fold enrichment (6-mer frequency, TF over GST control)
GCTATT	1.3 fold enrichment (6-mer frequency, TF over GST control)
TGTCTT	1.24 fold enrichment (6-mer frequency, TF over GST control)
GCCTTA	1.14 fold enrichment (6-mer frequency, TF over GST control)
GCTCCT	1.46 fold enrichment (6-mer frequency, TF over GST control)
TCTACT	1.47 fold enrichment (6-mer frequency, TF over GST control)
ATTTTT	1.28 fold enrichment (6-mer frequency, TF over GST control)
TCTTAC	1.32 fold enrichment (6-mer frequency, TF over GST control)
ATTTGA	1.2 fold enrichment (6-mer frequency, TF over GST control)

Sequence	binding signal
TATCCA	1.27 fold enrichment (6-mer frequency, TF over GST control)
CTGTTA	1.23 fold enrichment (6-mer frequency, TF over GST control)
AATGCC	1.11 fold enrichment (6-mer frequency, TF over GST control)
CGAATA	1.19 fold enrichment (6-mer frequency, TF over GST control)
GATTCC	1.21 fold enrichment (6-mer frequency, TF over GST control)
GAACTC	1.35 fold enrichment (6-mer frequency, TF over GST control)
TTCACG	1.32 fold enrichment (6-mer frequency, TF over GST control)
TTCAAT	1.45 fold enrichment (6-mer frequency, TF over GST control)
TTCTCT	1.36 fold enrichment (6-mer frequency, TF over GST control)
TCTCGT	1.27 fold enrichment (6-mer frequency, TF over GST control)
ACAATT	1.24 fold enrichment (6-mer frequency, TF over GST control)
AACTGG	1.14 fold enrichment (6-mer frequency, TF over GST control)
ATCCTT	1.67 fold enrichment (6-mer frequency, TF over GST control)
GCGCTT	1.3 fold enrichment (6-mer frequency, TF over GST control)
TATGTT	1.1 fold enrichment (6-mer frequency, TF over GST control)
GACTCT	1.32 fold enrichment (6-mer frequency, TF over GST control)
TAATGC	1.28 fold enrichment (6-mer frequency, TF over GST control)
CCTTAG	1.22 fold enrichment (6-mer frequency, TF over GST control)
CTGACT	1.4 fold enrichment (6-mer frequency, TF over GST control)
AACTAC	1.34 fold enrichment (6-mer frequency, TF over GST control)
